Laboratory results published in PubChem BioAssay (Tox21).
A number with no mark means an inactive call. Results filed as inconclusive are left out. Where a call stands in place of a potency, no number is given. Calls of active or inactive are those of the source. Unless noted, calls follow the shape of the dose curve; as a rule, active = well fitted curve in the direction sought with a large enough effect in the repeat runs; inconclusive = weak or mixed curves; inactive = no such curve, though single readings can be large; an effect the other way counts as inactive or inconclusive.

What was measured:
[1] = qHTS assay to identify small molecule antagonists of the estrogen receptor alpha (ER-alpha) signaling pathway using the BG1 cell line in the presence of 0.1 nM 17-beta-estradiol - cell viability counter screen (AID 1259241); conditions: VM7Luc4E2 (BG1) viability, CellTiter-Fluor protease, 22 h, 0.1 nM estradiol agonist added; series mostly up to 92.4 µM; also: nearly all actives have a fitted effect of over 40% in size
Procedure, shortened: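 CellTiter-Fluor read (30 min, 37C) on ER-alpha/ERE-luc VM7Luc4E2 cells; 22 hr compound treatment; agonist 0.1 nM E2 final; same-well multiplex.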

[2] = qHTS assay to identify small molecule antagonists of the androgen receptor (AR) signaling pathway using the MDA cell line in the presence of 0.5 nM R1881 - cell viability counter screen (AID 1259242); conditions: MDA-kb2 viability, CellTiter-Fluor protease fluorescence, 16 h; series mostly up to 92.4 µM; also: nearly all actives have a fitted effect of over 45% in size
Procedure, shortened: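 Steps: plate MDA-kb2 cells, rest 5 hr at 37C without CO2; pin in compounds in DMSO; add R1881 to 0.5 nM final; incubate 16 hr; add CellTiter-Fluor, 30 min; read fluorescence.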

[3] = qHTS assay to identify small molecule HDAC inhibitors (AID 1259364); conditions: HCT-116 HDAC-Glo I/II luminescence, 2 h; series mostly up to 92.4 µM;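 also: wild-type HCT-116 cells with endogenous class I/II HDAC activity; top concentration of the series differs between compounds; nearly all actives have a fitted effect of over 45% in size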
Procedure, shortened: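 Cells (HCT-116, wild type) are seeded at 1,500 per well, incubated overnight, treated with compound in DMSO for 2 hr, then developed with HDAC-Glo I/II reagent for 30 min at room temperature.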

[4] = qHTS assay to identify small molecule HDAC inhibitors - cell viability counter screen (AID 1259365); conditions: HCT-116 viability, CellTiter-Glo ATP luminescence, 2 h; series mostly up to 92.4 µM; also: nearly all actives have a fitted effect of over 50% in size
Procedure, shortened: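 To flag cytotoxic hits, 1,500 wild-type HCT-116 cells per well, plated the day before, receive test compounds for 2hr at 37 C before CellTiter-Glo reagent and a luminescence read.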

[5] = qHTS assay to identify small molecule agonists of the sonic hedgehog signaling (Shh) pathway - cell viability counter screen (AID 1259366); conditions: NIH/3T3 Gli1-Luc viability, CellTiter-Fluor, 24 h; series mostly up to 92.4 µM; also: nearly all actives have a fitted effect of over 50% in size
Procedure, shortened: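 Fluorescence from CellTiter-Fluor reports live cells in this counter screen. NIH/3T3-derived Gli1-Luc reporter cells receive test compounds for 24hr at 37C; reagent goes in at 23hr.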

[6] = qHTS assay to identify small molecule antagonists of the sonic hedgehog signaling (Shh) pathway - cell viability counter screen (AID 1259367); conditions: NIH/3T3 Gli1-Luc viability, CellTiter-Fluor, 24 h; series mostly up to 92.4 µM; also: nearly all actives have a fitted effect of over 55% in size
Procedure, shortened: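 CellTiter-Fluor signal in conditioned medium-stimulated 3T3 Gli1-Luc cells, 23 hr compound exposure, 37C.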

[7] = qHTS assay to identify small molecule agonists of the sonic hedgehog signaling (Shh) pathway (AID 1259368; calls by dose curve;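 also: NIH/3T3-derived 3T3Gli1-Luc cells carrying a stable Gli1-driven firefly luciferase reporter; nearly all actives have a fitted effect of over 15% in size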); conditions: NIH/3T3 Gli1-Luc reporter, luciferase, 24 h, hits give high values; series mostly up to 92.4 µM
Procedure, shortened: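 Cells of a mouse NIH/3T3 clone stably expressing luciferase under the Gli1 transcriptional response element are exposed to test chemicals for 24 hr at 37 C. Pathway activation is detected as a rise in luminescence.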

[8] = qHTS assay to identify small molecule antagonists of the sonic hedgehog signaling (Shh) pathway (AID 1259369; calls by dose curve; also: nearly all actives have a fitted effect of over 45% in size; also: potency is read from the fitted curve at half-maximal effect); conditions: NIH/3T3 Gli1-Luc reporter, Shh antagonist, luminescence 24 h; series mostly up to 92.4 µM
Procedure, shortened: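 Cells are plated and held 4hr at 37 C, compounds (DMSO) are pinned in, conditioned medium is added to stimulate the pathway, and after 24hr luciferase reagent is added for 30min before luminescence is read.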

[9] = molecular target: Estrogen receptor beta (Homo sapiens) (UniProt Q92731); test: qHTS assay to identify small molecule agonists of the estrogen receptor beta (ER-beta) signaling pathway (AID 1259377; active = well fitted activation curve with a large enough effect in the signal ratio in the repeat runs, not every such curve was filed as active; the % refers to the signal ratio); conditions: ER-beta-UAS-bla HEK293T, beta-lactamase FRET ratio, 16 h; series mostly up to 92.4 µM
Estrogen receptor beta (Homo sapiens), sequence (Q92731 whole entry, looked up): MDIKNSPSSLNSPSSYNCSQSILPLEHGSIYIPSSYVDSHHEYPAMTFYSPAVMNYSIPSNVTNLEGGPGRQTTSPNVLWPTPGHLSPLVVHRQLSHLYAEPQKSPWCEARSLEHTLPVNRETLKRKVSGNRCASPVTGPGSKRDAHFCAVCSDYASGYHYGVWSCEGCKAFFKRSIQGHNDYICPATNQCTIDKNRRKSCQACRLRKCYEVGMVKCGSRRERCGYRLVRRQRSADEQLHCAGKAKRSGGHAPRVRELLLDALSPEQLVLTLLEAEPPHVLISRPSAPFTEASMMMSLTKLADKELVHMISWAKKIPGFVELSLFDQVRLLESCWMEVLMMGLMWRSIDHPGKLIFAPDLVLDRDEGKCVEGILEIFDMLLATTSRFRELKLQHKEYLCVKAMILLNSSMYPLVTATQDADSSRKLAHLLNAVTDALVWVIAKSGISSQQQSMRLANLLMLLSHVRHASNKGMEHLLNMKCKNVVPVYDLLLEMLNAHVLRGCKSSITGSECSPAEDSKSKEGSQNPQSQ
Procedure, shortened: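 Screening used GripTite ER-beta-UAS-bla cells held in 2% charcoal-stripped FBS medium. After overnight (16 hr) compound incubation at 37C, beta-lactamase activity was detected with a FRET substrate by fluorescence.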

[10] = qHTS assay to identify small molecule agonists of the androgen receptor (AR) signaling pathway in the presence of an antagonist - cell viability counter screen (AID 1259379); conditions: MDA-kb2 viability, CellTiter-Fluor, 16 h; series mostly up to 92.4 µM;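 also: MDA-kb2 human breast cancer cells carrying an MMTV luciferase reporter; nearly all actives have a fitted effect of over 25% in size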
Procedure, shortened: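 Cytotoxicity is assessed by CellTiter-Fluor in MDA-kb2 cells carrying an MMTV-driven luciferase reporter. Cells receive 3.0uM nilutamide plus compounds at 15 concentrations and incubate 16 hr at 37C without CO2 before fluorescence reading.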

[11] = qHTS assay to identify small molecule agonists of the estrogen receptor beta (ER-beta) signaling pathway - cell viability counter screen (AID 1259380); conditions: ER-beta-bla HEK293T viability, CellTiter-Glo luminescence, 16 h; series mostly up to 92.4 µM; also: nearly all actives have a fitted effect of over 30% in size
Procedure, shortened: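 Cytotoxicity is measured in parallel with the reporter screen: after 16 hr compound exposure at 37C and a 2 hr LiveBLAzer step, CellTiter-Glo is added to the same ER-beta-UAS-bla HEK293T wells and luminescence read after 30 min.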

[12] = qHTS assay to identify small molecule antagonists of the estrogen receptor beta (ER-beta) signaling pathway - cell viability counter screen (AID 1259382); conditions: ER-beta-UAS-bla HEK293T viability, CellTiter-Glo luminescence, 16 h; series mostly up to 92.4 µM;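 also: HEK293T cells carrying ER-beta-UAS-bla reporter stimulated with estradiol; nearly all actives have a fitted effect of over 55% in size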
Procedure, shortened: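 Cytotoxicity counter screen multiplexed with the beta-lactamase antagonist assay: GripTite HEK293T ER-beta-bla cells were treated 16 hr with test chemicals in the presence of 1nM 17-beta-estradiol, and viability was measured by CellTiter-Glo.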

[13] = qHTS assay to identify small molecule agonists or antagonists of the thyroid stimulating hormone receptor (TSHR) signaling pathway - wild type cell line counter screen (AID 1259384; calls by dose curve); conditions: HEK293 wild type, cAMP HTRF counter-screen, hits give high values; series mostly up to 92.4 µM
Procedure, shortened: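 Counter screen in untransfected Hek293: compounds (15-point titration, triplicate) plus phosphodiesterase inhibitor Ro20-1724 added after 18 h plating; 30 min RT. Intracellular cAMP via competitive d2/cryptate immunoassay, 1 h incubation.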

[14] = molecular target: Androgen receptor (Homo sapiens) (UniProt P10275); test: qHTS assay to identify small molecule antagonists of the androgen receptor (AR) signaling pathway using the MDA cell line in the presence of 0.5 nM R1881 (AID 1259243); conditions: MDA-kb2 MMTV-luciferase, R1881 0.5 nM, 16 h; series mostly up to 92.4 µM; also: nearly all actives have a fitted effect of over 50% in size
Androgen receptor (Homo sapiens), sequence (P10275 whole entry, looked up): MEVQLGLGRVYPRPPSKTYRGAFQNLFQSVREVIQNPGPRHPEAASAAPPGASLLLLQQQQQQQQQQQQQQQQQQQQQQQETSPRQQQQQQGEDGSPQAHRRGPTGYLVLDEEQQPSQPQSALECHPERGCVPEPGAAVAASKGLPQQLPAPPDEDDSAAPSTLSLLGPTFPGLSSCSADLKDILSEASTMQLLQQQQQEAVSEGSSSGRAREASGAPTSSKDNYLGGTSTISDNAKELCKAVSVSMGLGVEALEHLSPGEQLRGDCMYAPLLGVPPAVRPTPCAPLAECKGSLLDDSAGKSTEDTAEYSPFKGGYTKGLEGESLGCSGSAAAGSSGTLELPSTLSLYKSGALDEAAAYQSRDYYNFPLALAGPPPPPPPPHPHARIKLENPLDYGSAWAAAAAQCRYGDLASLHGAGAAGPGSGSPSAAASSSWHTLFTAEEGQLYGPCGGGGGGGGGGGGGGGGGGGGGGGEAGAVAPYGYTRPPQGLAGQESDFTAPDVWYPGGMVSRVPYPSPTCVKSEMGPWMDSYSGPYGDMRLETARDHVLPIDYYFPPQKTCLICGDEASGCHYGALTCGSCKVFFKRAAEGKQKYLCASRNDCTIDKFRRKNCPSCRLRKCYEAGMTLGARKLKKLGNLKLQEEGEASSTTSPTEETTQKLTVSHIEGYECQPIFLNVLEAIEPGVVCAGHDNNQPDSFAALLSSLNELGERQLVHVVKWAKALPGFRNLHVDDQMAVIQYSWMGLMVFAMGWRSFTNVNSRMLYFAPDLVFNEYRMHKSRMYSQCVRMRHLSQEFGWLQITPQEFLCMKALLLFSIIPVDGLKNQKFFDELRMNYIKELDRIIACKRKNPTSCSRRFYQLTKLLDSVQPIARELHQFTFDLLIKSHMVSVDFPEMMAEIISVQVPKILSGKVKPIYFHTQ
Procedure, shortened: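 Stably transfected MDA-kb2 cells express luciferase from an MMTV promoter bearing both AR and GR response elements. Compounds plus 0.5 nM R1881 (final) were incubated 16 hr at 37C without CO2, then luminescence measured.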

[15] = molecular target: Estrogen receptor beta (Homo sapiens) (UniProt Q92731); test: qHTS assay to identify small molecule antagonists of the estrogen receptor beta (ER-beta) signaling pathway (AID 1259378; active = well fitted inhibition curve with a large enough effect in the signal ratio in the repeat runs, not every such curve was filed as active; the % refers to the signal ratio); conditions: ER-beta-UAS-bla HEK293T, beta-lactamase FRET ratio, 16 h; series mostly up to 92.4 µM
Procedure, shortened: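 Antagonist mode: compounds added to beta-lactamase reporter HEK293T ER-beta-UAS cells stimulated with E2 (1nM final), 16 hr at 37C. LiveBLAzer B/G FRET substrate, 2 hours room temperature, fluorescence read-out.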

[16] = molecular target: Estrogen receptor (Homo sapiens) (UniProt P03372); test: qHTS assay to identify small molecule antagonists of the estrogen receptor alpha (ER-alpha) signaling pathway using the BG1 cell line in the presence of 0.1 nM 17-beta-estradiol (AID 1259244); conditions: VM7Luc4E2 (BG1) ERE-luciferase, antagonist mode, 0.1 nM E2, 22 h; series mostly up to 92.4 µM; also: nearly all actives have a fitted effect of over 50% in size
Estrogen receptor (Homo sapiens), sequence (P03372 whole entry, looked up): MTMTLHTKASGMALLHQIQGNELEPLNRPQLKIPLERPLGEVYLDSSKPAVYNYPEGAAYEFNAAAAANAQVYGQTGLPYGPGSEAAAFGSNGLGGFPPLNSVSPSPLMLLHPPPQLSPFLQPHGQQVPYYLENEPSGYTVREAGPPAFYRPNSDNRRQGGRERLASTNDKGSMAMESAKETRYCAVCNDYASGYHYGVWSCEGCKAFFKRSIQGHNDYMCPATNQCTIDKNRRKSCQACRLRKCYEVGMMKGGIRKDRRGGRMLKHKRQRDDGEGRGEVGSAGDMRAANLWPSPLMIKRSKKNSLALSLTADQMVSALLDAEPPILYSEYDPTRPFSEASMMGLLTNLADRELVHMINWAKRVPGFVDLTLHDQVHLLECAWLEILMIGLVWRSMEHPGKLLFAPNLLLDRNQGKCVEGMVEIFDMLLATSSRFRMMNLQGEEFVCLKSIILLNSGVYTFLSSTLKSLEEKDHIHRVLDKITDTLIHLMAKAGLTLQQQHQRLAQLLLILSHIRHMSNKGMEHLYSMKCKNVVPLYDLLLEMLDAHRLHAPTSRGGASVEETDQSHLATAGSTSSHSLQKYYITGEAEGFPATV
Procedure, shortened: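 Antagonist mode: compounds in DMSO are pinned onto VM7Luc4E2 reporter cells, 0.1 nM final 17beta-estradiol is added, and after 22 h at 37C luciferase luminescence is measured with ONE-Glo.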

[17] = molecular target: Estrogen receptor (Homo sapiens) (UniProt P03372); test: qHTS assay to identify small molecule agonists of the estrogen receptor alpha (ER-alpha) signaling pathway in the presence of an antagonist (AID 1259383; calls by dose curve; also: top concentration of the series differs between compounds; nearly all actives have a fitted effect of over 15% in size); conditions: VM7Luc4E2 cells, ERE-luciferase, +ICI-182,780, 22 h; series mostly up to 92.4 µM
Procedure, shortened: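 Agonist-mode confirmation in the presence of the ER antagonist ICI-182,780 at 10.0nM final. Breast-derived VM7Luc4E2 reporter cells were exposed to compounds for 22hr, and ERE-driven luciferase was quantified by luminescence.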

Row | Structure (SMILES) | Potency [1] | outcome [2] | Potency [3] | outcome [4] | Potency [5] | Potency [6] | outcome [7] | Potency [8] | Potency [9] | Potency [10] | Potency [11] | outcome [12] | outcome [13] | Potency [14] | outcome [15] | Potency [16] | outcome [17]
1 | COc1cc(N)ccc1C | inactive | inactive | inactive | inactive | inactive | inactive | inactive | inactive | inactive | inactive | inactive | inactive | inactive |  |  |  | 
2 | NS(=O)(=O)c1cc2c(cc1Cl)CN(C1CCCCC1)C2=O | inactive | inactive | inactive | inactive | inactive | inactive | inactive |  | inactive | inactive | inactive | inactive | inactive | inactive | inactive |  | 
3 | O=C(O)Cc1ccc(Cl)cc1Cl | inactive | inactive | inactive | inactive | inactive | inactive | inactive |  | inactive | inactive | inactive | inactive | inactive | inactive | inactive | inactive | inactive
4 | CCC(C=O)CC |  | inactive | inactive | inactive |  | inactive | inactive | inactive | inactive | inactive | inactive | inactive | inactive |  | inactive |  | 
5 | CC(C)N(c1ccccc1)C(C)C |  | inactive | inactive | inactive | inactive | inactive | inactive | inactive | inactive | inactive | inactive | inactive | inactive |  | inactive | inactive | inactive
6 | COc1cc2c(cc1OC)C(=O)CC2 | inactive | inactive | inactive | inactive | inactive | inactive | inactive | inactive |  | inactive | inactive | inactive | inactive | inactive |  |  | 
7 | CC(CO)c1ccccc1 (stereo not given) |  | inactive | inactive | inactive | inactive | inactive | inactive | inactive |  | inactive | inactive | inactive | inactive | inactive | inactive | inactive | inactive
8 | C=C(C)C(=O)OCc1ccccc1 | inactive | inactive | inactive | inactive | inactive | inactive | inactive | inactive |  | inactive | inactive | inactive |  |  |  | inactive | inactive
9 | CCCCCCN | inactive | inactive | inactive | inactive | inactive | inactive | inactive | 61.1 µM (active) |  | inactive | inactive | inactive | inactive |  |  | inactive | inactive
